CBX7 AlphaScr – CBX7 chromodomain binding inhibitors, primary screen, biochemical, AlphaScreen. AlphaScreen His6-CBX7 / biotin-H3K27me3 peptide binding; hits give low values. normalised signal (fraction of DMSO) (test concentration not listed). 66,000 compounds, 1.1% hits; in the data active = normalised signal below about 0.5
Target sequence (O95931 whole entry, looked up): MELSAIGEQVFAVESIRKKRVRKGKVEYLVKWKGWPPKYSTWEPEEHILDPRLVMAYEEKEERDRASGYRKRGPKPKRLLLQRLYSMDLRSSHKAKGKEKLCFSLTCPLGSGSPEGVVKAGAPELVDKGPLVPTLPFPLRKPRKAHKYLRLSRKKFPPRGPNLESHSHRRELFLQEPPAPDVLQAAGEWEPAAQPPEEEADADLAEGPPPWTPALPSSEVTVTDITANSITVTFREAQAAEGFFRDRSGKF
* hit, by the source's call; ! = repeats disagree. This excerpt belongs to a sample that is enriched for hits.

SMILES	CBX7 AlphaScr
CCC(=O)N1CCc2cc(S(=O)(=O)N3CCN(c4cccc(Cl)c4)CC3)ccc21	0.83
Cc1ccc(S(=O)(=O)N2CCN(c3ccc4nnc(-c5ccccc5)n4n3)CC2)cc1	0.7
COc1ccc(-c2nc3ccccc3o2)cc1NC(=O)COc1ccc(Cl)cc1C	1
CCS(=O)(=O)NC(C)C(c1cccs1)N1CCN(c2ccc(OC)cc2)CC1 (stereo not given)	0.83
COc1ccccc1NC(=O)CSc1nccn1-c1ccc(F)cc1	0.66
O=C(NC(C(=O)Nc1cccc(Cl)c1)c1ccccc1)c1ccc2ccccc2n1 (stereo not given)	0.79
COc1ccc(NC(=O)CSc2nccn2-c2ccc(OC)cc2)cc1	0.86
O=C(Nc1cccc(Cl)c1)C1CC(=O)N(c2ccc(Cl)cc2)C1 (stereo not given)	1
CCC(CO)NCC(O)Cn1c(C)c(C)c2ccccc21 (stereo not given)	0.73
Cc1ccc(-c2nc3ccc(Br)cn3c2Nc2ccccc2C)s1	0.77
COc1ccccc1OCCn1c(SCc2nc3ccccc3[nH]2)nc2ccccc21	1.1
COc1ccc(-c2c(C)nn3c(NCc4ccccn4)cc(C)nc23)cc1OC	0.39*
Cc1nc2cc(NC(=O)c3ccc(S(=O)(=O)N(C)Cc4ccccc4)cc3)ccc2s1	0.95
CCOC(=O)N1CCC(NC(=O)c2nc(-c3ccc(Cl)cc3)oc2C)CC1	0.79
Cc1cc(NCc2ccc(F)cc2)n2nc(C)nc2n1	0.94
CCN1CCn2c3c(c4cc(Cl)ccc42)CCCC31 (stereo not given)	0.98
CN(Cc1ccccc1)S(=O)(=O)c1ccc(C(=O)Nc2ccccc2-c2nc3ccccc3o2)cc1	1
CCOC(=O)c1cnc2ccc(OCC)cc2c1N1CCN(c2ccccc2F)CC1	0.17*
COc1cccc(-c2nn(C)c3sc(C(=O)Nc4ccc(C)cn4)cc23)c1	1
COc1cccc(C2=NOC(C(=O)Nc3cccc(C(F)(F)F)c3)C2)c1OC (stereo not given)	1
O=C(Nc1nc(-c2ccncc2)cs1)c1cccc(Oc2ccccc2)c1	0.92
COc1ccccc1NC(=O)c1nnn(Cc2ccccc2)c1N	1.2
N#Cc1nc(COc2ccc(Br)cc2)oc1N1CCCC1	0.47*
Cc1ccc(S(=O)(=O)C2(C(=O)N3CCN(c4ccccn4)CC3)CC2)cc1	0.9
COc1cc2c(c(OC)c1)C(c1ccccc1Cl)CC(=O)N2 (stereo not given)	0.87
SMILES	CBX7 AlphaScr
Cc1cccc(C)c1Nc1c(-c2ccsc2)nc2ccccn12	0.91
Cc1ccc(C(=O)Nc2ccc3oc(-c4cccnc4)nc3c2)cc1C	1.1
Cc1ccc2oc(-c3cccc(NC(=O)c4ncn[nH]4)c3)nc2c1	0.076*
COC(=O)Cc1nc(Nc2ccc(Cl)c(Cl)c2)c2c(C)c(C)sc2n1	1.1
CC1CCCN(S(=O)(=O)c2ccc(C(=O)Nc3nnc(C4CC4)o3)cc2)C1 (stereo not given)	0.6
COc1cc(OC)cc(-c2nc(-c3ccccc3)c(-c3ccc(F)cc3)[nH]2)c1	0.88
O=C(Nc1ccc(Cc2ccncc2)cc1)c1ncn[nH]1	0.058*
COc1ccc(CN2C(=O)c3cccnc3C2Nc2ccc(Br)cc2F)cc1 (stereo not given)	0.19*
O=C(Nc1ccc(Cc2ccncc2)cc1)C12CC3CC(CC(C3)C1)C2	0.96
Cc1cc(Cl)ccc1OCCCC(=O)Nc1nc2ccccc2[nH]1	1.1
Cc1ccc(NCc2nc3ccccc3n2Cc2ccccc2)cc1	0.85
O=c1c(-c2cc(Br)ccc2NCc2ccccc2)nc2ccccc2n1Cc1ccccc1	0.37*
O=C1CN(C(=O)c2ccc(F)cc2)C(c2ccccc2)c2cc(F)ccc2N1 (stereo not given)	1.1
COc1ccc(-c2csc(Nc3ccc(N)cc3)n2)cc1	0.41*
O=C1CC(NCCN2CCOCC2)C(=O)N1c1ccc(Br)cc1 (stereo not given)	0.46*
Cc1cc(C(F)(F)F)nn1CC(=O)Nc1ccc2nc3n(c(=O)c2c1)CCCCC3	1
CN(Cc1ccccc1)S(=O)(=O)c1ccc(C(=O)Nc2nc(-c3ccccn3)cs2)cc1	0.94
COc1ccc(NC(=O)CCc2c(C)nc3cc(-c4ccc(OC)cc4OC)nn3c2C)cc1	0.96
COc1ccc(N2Cc3cccc(C(=O)NC4CCCC4)c3C2=O)cc1	1.1
Cc1cccc(N(C)C(=O)c2ccc(CNc3c(N4CCC(C)CC4)c(=O)c3=O)cc2)c1	0.99
O=C(C1=CCN(S(=O)(=O)c2ccccc2)CC1)N1CCC2(CC1)OCCO2	1
Cc1ccc(Nc2c(-c3cccnc3)nc3cc(C)ccn23)cc1	0.91
COc1cccc(CNc2ccc3c(c2)nc(C)n3C)c1	1
Cc1ccc(CSc2nc3ccncc3n2CC(=O)Nc2ccccc2C(F)(F)F)cc1	1.1
CC(C)c1ccc(NC(=O)Cn2c(SCc3ccccc3F)nc3ccncc32)cc1	0.99
CCCCN(CCCNC(=O)C1CC(=O)N(CCc2ccccc2)C1)c1ccccc1 (stereo not given)	0.5*
